Test results taken from PubChem BioAssay (NCI).
This is part of a sample that, as a whole, favours compounds with a hit. Of some 79,000 tested, about 15% had one in any assay. The source made the active and inactive calls. Rule as the data show it: active = growth inhibition above about 70%; inactive = the rest.

Columns and labels:
[1] = NCI Yeast Anticancer Drug Screen. Data for the rad50 strain (AID 155);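 also: 0% = growth of vehicle-only cultures of the same strain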; settings: S. cerevisiae rad50 strain growth inhibition; at 50.0 µM; hits give high values
In short: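 Readout: growth inhibition relative to vehicle-treated cultures. Compound exposure was carried out in a genetically defined yeast strain deficient in DNA damage repair.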

[2] = NCI Yeast Anticancer Drug Screen. Data for the mec2-1 strain (AID 157); settings: S. cerevisiae mec2-1 strain, at 50.0 µM, hits give high values
In short: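 Compounds were applied to mec2-1 yeast cells. Their growth was then compared with that of vehicle-treated cultures to give growth inhibition.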

[3] = NCI Yeast Anticancer Drug Screen. Data for the sgs1 mgt1 strain (AID 161);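 also: 0% = growth of cultures given vehicle only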; settings: S. cerevisiae sgs1 mgt1 strain, at 50.0 µM, hits give high values
In short: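 This yeast growth screen uses a strain with defined DNA-repair lesions; compound-treated growth is compared with vehicle-treated growth.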

[4] = NCI Yeast Anticancer Drug Screen. Data for the cln2 rad14 strain (AID 165);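 also: 0% = growth equal to vehicle treated cultures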; settings: S. cerevisiae cln2 rad14 strain, at 50.0 µM, hits give high values
In short: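 Strain: cln2 rad14 yeast, altered in cell cycle control and DNA damage repair. Read-out: growth inhibition vs vehicle.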

[5] = NCI Yeast Anticancer Drug Screen. Data for the bub3 strain (AID 167); settings: S. cerevisiae bub3 mutant strain, at 50.0 µM, hits give high values
In short: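 Readout: yeast growth inhibition, expressed relative to vehicle-only wells. The test organism is a mutant strain from a panel with lesions in DNA repair or checkpoint genes.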

[6] = NCI Yeast Anticancer Drug Screen. Data for the mlh1 rad18 strain (AID 175); settings: S. cerevisiae mlh1 rad18 strain growth inhibition; at 50.0 µM; hits give high values
In short: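 A repair-deficient yeast strain is exposed to test compound, and growth is scored relative to vehicle-treated controls.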

Measured: growth inhibition

CC(=O)N(C)c1ccc(Nc2cc(S(=O)(=O)O)c(N)c3c2C(=O)c2ccccc2C3=O)cc1
inactive: [1] -20.2% | [2] -14.1% | [3] -27.4% | [4] -13.8% | [5] -37.3% | [6] -4.25%

CC(C#N)NCc1ccc(C(C)NC(C)C#N)cc1 (centres undefined)
inactive: [1] 4.5% | [2] 2.15% | [3] -43.8% | [4] -26.1% | [5] -10.8% | [6] -15.7%

CCOC(=O)C1CCCC1S(=O)(=O)c1ccc(C)cc1 (centres undefined)
inactive: [1] -20% | [2] -15.3% | [3] -27.4% | [4] 21.9% | [5] 1.75% | [6] -3.5%

C[N+]12CCCCC1CC2 (centres undefined)
inactive: [1] 29.4% | [2] -5.25% | [3] -7.35% | [4] -39.5% | [5] -40.3% | [6] 9.85%

COC(=O)c1nc(N)nc(C(=O)OC)c1C(=O)c1ccco1
inactive: [1] 3.95% | [2] -4.25% | [3] 30.3% | [4] -3.7% | [5] 1.55% | [6] 26.5%

CC(C)Nc1ccc(O)cc1
inactive: [1] -21.1% | [2] -40% | [3] -4.2% | [4] -6.3% | [5] -10.3% | [6] -8%

N#Cc1cccc(CC(O)(c2ccccc2)c2ccccc2)c1
inactive: [1] 19.6% | [2] 19.9% | [3] 5.1% | [4] 11% | [5] 20.5% | [6] 18.4%

O=S(=O)(Cl)c1cccc2cc3ccccc3cc12
inactive: [1] 0.6% | [2] -10.1% | [3] 3.95% | [4] -12.9% | [5] 12.9% | [6] -7.05%

O=C1C(Br)=C(Br)C(=O)C2=C1C1c3ccccc3C2c2ccccc21
active: [1] 98.5% | [2] 98.2% | [3] 97.8% | [4] 97% | [5] 98.2% | [6] 97.8%

CCOC(=O)C1=C2c3ccc4cc(OC)ccc4c3CCC2(C)C(=O)C1 (centres undefined)
inactive: [1] -19.1% | [2] 15.5% | [3] -2.55% | [4] -21.1% | [5] -11.2% | [6] -21.1%

CCN(CC)C(=O)COc1ccc(Cl)cc1
inactive: [1] 2.05% | [2] -7.75% | [3] -5.55% | [4] -41.7% | [5] -26.6% | [6] -20.7%

Cc1ccccc1NC(=O)Nc1ccc(Nc2ccccc2)cc1
inactive: [1] -6.5% | [2] 32.2% | [3] 9.95% | [4] -11.6% | [5] 5.95% | [6] 25.5%

NCCCc1ccc2c(c1)OCO2
inactive: [1] 42.2% | [2] 6.45% | [3] 36% | [4] 47.7% | [5] 30.4% | [6] 50.5%

C=C1[C@H](OCC(C)C)[C@@H](OCC(C)C)[C@@H](O)C(C)(C)/C=C/[C@H](C)C(=O)[C@@]2(O)C[C@H](C)[C@H](O)[C@@H]2[C@H]1OCC(C)C
inactive: [1] -37.9% | [2] -45% | [3] -9.85% | [4] -36.3% | [5] -12.8% | [6] -68.8%

COC(=O)CCCCCCCCC(C)C(C)=O (centres undefined)
inactive: [1] -34.8% | [2] -29.8% | [3] -16.4% | [4] -12.5% | [5] -45.3% | [6] -32.5%

CCN(CC)CCNC(=O)c1c(C)cc(C)cc1C
inactive: [1] -5.1% | [2] 0.2% | [3] -0.3% | [4] -53.2% | [5] -1.95% | [6] 10.8%

CCOC(=O)[C@@]12[C@H](N3C(=O)c4ccccc4C3=O)C(=O)N1CCS2(=O)=O
inactive: [1] -1.9% | [2] -5.7% | [3] -29.4% | [4] -22.9% | [5] -1.5% | [6] 6.95%

O=C(O)C1CCC(C(=O)O)S1 (centres undefined)
inactive: [1] 1.85% | [2] -10.4% | [3] -0.85% | [4] -13.1% | [5] 9.9% | [6] 16.1%

CCCCN1C(=O)C(NC(C)=O)C1COC(C)(C)C (centres undefined)
inactive: [1] -21.9% | [2] -5.2% | [3] -28.4% | [4] -8.65% | [5] -28.1% | [6] -35.5%

COc1ccc(CC2(C(=O)O)NCCc3cc(O)c(OC)cc32)cc1O (centres undefined)
inactive: [1] 16.7% | [2] -3.25% | [3] -13.7% | [4] 4.15% | [5] -0.5% | [6] -5.5%

Cc1c2oc3c(C)ccc(C(=O)NCCN4CCOCC4)c3nc-2c(C(=O)NCCN2CCOCC2)c(N)c1=O
inactive: [1] -8.1% | [2] 29.6% | [3] 37.5% | [4] -26.5% | [5] 38.9% | [6] 15.8%

CCSC(C(OC(C)=O)C(OC(C)=O)C(COC(C)=O)OC(C)=O)n1cnc2c(=S)nc[nH]c21 (centres undefined)
inactive: [1] 6.75% | [2] -0.45% | [3] 9.35% | [4] 18.8% | [5] -1.55% | [6] 1.7%

COC(=O)C[C@H]1CCC2(OCCO2)[C@]1(C)C(=O)OC
inactive: [1] -10.7% | [2] -11.6% | [3] -11.2% | [4] -23.4% | [5] -6.9% | [6] -27.1%

O/N=C1\CC2(N3CCOCC3)CCC1(c1ccccc1)CC2
inactive: [1] 11.5% | [2] -12.3% | [3] 54.1% | [4] 20.9% | [5] 38% | [6] 11.9%

Cc1nn(-c2ccc(Cl)cc2)c2c1c(=O)[nH]c1ccccc12
inactive: [1] 6% | [2] -3.45% | [3] 1% | [4] -24.6% | [5] -2.05% | [6] -5.05%

CN1c2ccccc2C2=C(c3ccccc3)CC[C@@H](C(=O)N3C4CC5CC[C@@]4(CS3(=O)=O)C5(C)C)[C@@H]21 (some centres undefined)
inactive: [1] -14.6% | [2] -6.2% | [3] 20.6% | [4] 10% | [5] -8.85% | [6] 31.8%

NC(=O)c1ncn2c(=O)n(CCl)nnc12
active: [2] 81.6% | [6] 83.5%
inactive: [1] 57.4% | [3] 29.6% | [4] 45.5% | [5] 57.5%

Cc1cc(N=Nc2ccc(S(=O)(=O)O)c3ccccc23)ccc1O
inactive: [1] -33.6% | [2] 9.75% | [3] -5.1% | [4] -66.1% | [5] 12.9% | [6] -5.6%

CCCCCCCCCC(O)CCCC(O)C(O)CCCCCCC(=O)O (centres undefined)
inactive: [1] 13.1% | [2] 15% | [3] 22.7% | [4] 17.5% | [5] -3.05% | [6] 37.6%

CC[n+]1ccc(-c2ccccc2)o1
inactive: [1] 3.6% | [2] 13.1% | [3] 2.25% | [4] 27.3% | [5] 28.4% | [6] -4.75%

CCC1CN1C(=O)c1cc(C(=O)N2CC2CC)cc(C(=O)N2CC2CC)c1 (centres undefined)
inactive: [1] 3.2% | [2] 15.7% | [3] 5.5% | [4] 24.3% | [5] -5.75% | [6] 20%

Cc1cc[c]([Sb]2([c]3ccc(C)cc3)([c]3ccc(C)cc3)[NH]c3cc(C(c4ccccc4)(c4ccccc4)c4ccccc4)cc(C(C)(C)C)c3[O]2)cc1
inactive: [1] -1.65% | [2] 14.3% | [3] 5.15% | [4] -23.6% | [5] -1.25% | [6] 11.1%

Cc1c(F)c(N)c2c(=O)cc(-c3ccc(N)c(F)c3)oc2c1F
inactive: [1] 32.8% | [2] 16.1% | [3] 30.1% | [4] 21.3% | [5] 22.9% | [6] 1.2%

CC1C=C(Br)C(=O)C(n2cnc3c(=O)n(C)c(=O)n(C)c32)O1 (centres undefined)
inactive: [1] 24.1% | [2] 13.5% | [3] 18.8% | [4] 8% | [5] 10.9% | [6] 34%

CCOC(=O)c1cnc(SC)nc1Nc1cccc(C)c1
inactive: [1] -13.4% | [2] -10.4% | [3] -11.9% | [4] -18.1% | [5] 9.1% | [6] -36.1%

CCOC(=O)CNC1C(NC(C)=O)C(OC)OC2COC(c3ccccc3)OC21 (centres undefined)
inactive: [1] -7.7% | [2] 6.6% | [3] 6.7% | [4] -12.3% | [5] -0.75% | [6] -2.4%

CC(=O)OCC1OC(OC(C)=O)C(N)C(OC(C)=O)C1OC(C)=O (centres undefined)
inactive: [1] 2.15% | [2] 11.8% | [3] 11.9% | [4] 9.05% | [5] -15.9% | [6] 19.4%

O=C(O)Cc1ccc2ccccc2c1
inactive: [1] 6.3% | [2] 13.2% | [3] 20.6% | [4] 3.6% | [5] 0.45% | [6] 48%

COC(=O)C1CC(=O)CCC1c1ccccc1 (centres undefined)
inactive: [1] 1.5% | [2] -7.25% | [3] -16.1% | [4] -6.45% | [5] -7.55% | [6] -16.6%
